Bioassay records deposited in PubChem BioAssay by Center for Chemical Genomics, University of Michigan.
Dicer processing: inhibitors of Dicer pre-microRNA processing, primary screen, biochemical, cat-ELCCA, chemiluminescence; cat-ELCCA pre-miR-21 Dicer processing; hits give high values; AID 1347074, 2019; Endoribonuclease Dicer (Homo sapiens), Q9UPY3; 47,000 tested, 6% active; z-score at 25 µM; in the data active = z-score above about 3, passing the limit was not always enough;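 note: higher signal means more uncleaved substrate so more Dicer inhibition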
A number is an active result. Many of the other results were omitted from the sample, so hits are more common in it than they were.

CSc1sc(C2=NNC(O)(C(F)(F)F)C2)c2c1C(=O)CCC2(C)C (stereo unspecified) was read as Dicer processing inactive.
Cc1c(-c2ccnc(SCc3ccccc3Cl)n2)sc2ccc(Cl)cc12 was read as Dicer processing inactive.
`COc1ccc(C(=O)CC2(O)C(=O)Nc3ccccc32)cc1OC` (stereo unspecified) gave Dicer processing inactive.
Screening O=C(Nc1cccnc1)c1cc2n(n1)C(C(F)(F)F)CC(c1ccc(Br)cc1)N2 (stereo unspecified) returned Dicer processing 4.7.
`Cc1ccc(-c2nc3sc(C)c(C)c3c(=O)o2)cc1` gave Dicer processing inactive.
Cc1nnc(SCC(=O)Nc2nsc(-c3ccc(C(C)(C)C)cc3)n2)s1 was read as Dicer processing inactive.
`O=C1c2oc3ccccc3c(=O)c2C(c2cccc(Oc3ccccc3)c2)N1c1ccccn1` (stereo unspecified) gave Dicer processing 4.3.
For Cc1ccc(C)c(NS(=O)(=O)c2cccc3cccnc23)c1 the results were Dicer processing inactive.
`CCN(CC)Cc1nc2ccccc2[nH]1` gave Dicer processing 3.4.
`O=C(C1=C(O)C(=O)N(CCCn2ccnc2)C1c1cccnc1)c1cc2ccccc2o1` (stereo unspecified) gave Dicer processing inactive.
`CCCOc1ccc(C2C(C(=O)OC)=C(C)NC3=C2C(=O)CC(c2ccc(OC)cc2)C3)cc1` (stereo unspecified) gave Dicer processing inactive.
Screening CC(C)(C)NCc1nc(-c2ccccc2)no1 returned Dicer processing inactive.
Screening O=c1oc2c(-c3cccc(Cl)c3)cc(O)cc2s1 returned Dicer processing 6.2.
`CCN(CC)c1ccc(C2Nc3ccccc3-c3cc(C)nn32)cc1` (stereo unspecified) gave Dicer processing 3.3.
`CCOC(=O)c1cnc(Nc2ccccc2)nc1C(F)(F)F` gave Dicer processing inactive.
For N#Cc1ccc(C#CCOC(=O)Nc2ccccc2)cc1 the results were Dicer processing inactive.
CC1CCN(c2oc(-c3cccs3)nc2S(=O)(=O)c2ccccc2)CC1 was read as Dicer processing inactive.
O=C1C(=O)N(CCCN2CCOCC2)C(c2ccccc2)/C1=C(\O)c1ccc(Br)cc1 (stereo unspecified) was read as Dicer processing inactive.
Screening CS/C(=N\S(=O)(=O)c1ccccc1)N1CCCCC1 returned Dicer processing inactive.
CC(=O)C1C(=O)c2cccc([N+](=O)[O-])c2C1=O (stereo unspecified) was read as Dicer processing inactive.
Screening Cc1ccccc1N1OC2C(=O)N(c3ccccc3)C(=O)C2C1c1ccc(N(C)C)cc1 (stereo unspecified) returned Dicer processing inactive.
Screening COc1ccc(-c2cc(-c3ccccc3O)[nH]n2)cc1 returned Dicer processing 4.6.
`Cc1cc(C)nc(SCC(=O)c2c(C)[nH]c3ccccc23)n1` gave Dicer processing inactive.
Screening CCCc1cc(=O)[nH]c(SCc2ccccc2Cl)n1 returned Dicer processing inactive.
Cc1ccc(C(C)C)c(OCC(O)Cn2cnc3ccccc32)c1 (stereo unspecified) was read as Dicer processing inactive.
For c1ccc(-c2nc3c4ccccc4ccn3c2CN2CCOCC2)cc1 the results were Dicer processing inactive.
`COc1cc2c(cc1OC)-c1c(C#N)c(-c3ccc4c(c3)OCO4)c(C(C)=O)n1CC2` gave Dicer processing inactive.
Screening Cc1cc(Nc2ccccc2)n2ncnc2n1 returned Dicer processing inactive.
Screening Cc1cc(=O)[nH]c(-c2ccc(C(N)=O)cc2)n1 returned Dicer processing inactive.
`CCCc1c(C(=O)Nc2nc(-c3ccc(C)c(Cl)c3)c(C)s2)cnn1-c1ccccc1` gave Dicer processing inactive.
CC(=O)c1sc2sc(C(=O)O)c(C)c2c1C was read as Dicer processing inactive.
`Cc1cccc(NCN2C(=O)CCC2=O)n1` gave Dicer processing inactive.
CCOC(=O)/C(C)=N/Nc1ccc(F)cc1 was read as Dicer processing inactive.
`CC1=C(C(=O)Nc2ccc(F)cc2F)C(c2ccc3c(c2)OCO3)C2=C(CC(C)(C)CC2=O)N1` (stereo unspecified) gave Dicer processing 3.1.
`CCOc1ccc(/C=C/c2nc(-c3ccc(Cl)cc3)no2)cc1OCC` gave Dicer processing 3.09.
For O=C1CSCC(=O)N1c1ccccn1 the results were Dicer processing 7.8.
For C=CCn1c(NCc2cc(Cl)ccc2O)nc2ccccc21 the results were Dicer processing 3.9.
`CCOc1cc(C2Nc3ccccc3NC3=C2C(=O)CC(c2ccccc2)C3)ccc1O` (stereo unspecified) gave Dicer processing inactive.
Screening O=C(OCCN1CCN(C2=NS(=O)(=O)c3ccccc32)CC1)c1cccc2ccccc12 returned Dicer processing 3.2.
`Cc1c(C(=O)O)c2ccccc2[nH]c1=O` gave Dicer processing inactive.
`Cc1ccc2nc(Nc3nc(C)cc(=O)[nH]3)nc(C)c2c1` gave Dicer processing inactive.
CCNc1nc(C(=O)O)nc(N2CCOCC2)n1 was read as Dicer processing inactive.
Screening CCOc1cc(C2Nc3cccc4cccc(c34)N2)ccc1O returned Dicer processing inactive.
For CCOC(=O)[C@@H]1Nc2ccc(C(=O)O)cc2[C@@H]2C=CC[C@H]12 the results were Dicer processing inactive.
Screening Cc1ccc(S(=O)(=O)Nc2ccc3ccccc3n2)cc1 returned Dicer processing inactive.
For O=C(NNc1cc(Cl)ccc1Cl)C1CCCS1 (stereo unspecified) the results were Dicer processing inactive.
Screening O=C1OC(c2ccccc2)=N/C1=C\c1ccc(/C=C2\N=C(c3ccccc3)OC2=O)cc1 returned Dicer processing inactive.
For O=C1CSCC(=O)N1c1ccc(Cl)cn1 the results were Dicer processing inactive.
For OCCNc1ncnc2c1sc1nc(-c3ccccc3)c3c(c12)CCCC3 the results were Dicer processing inactive.
For CNc1nc2c(N)ncnc2n1[C@H]1O[C@@H](CO)[C@H](O)[C@@H]1O the results were Dicer processing inactive.
Screening CCOC(=O)C(C)Nc1n[nH]c(=S)[nH]c1=O (stereo unspecified) returned Dicer processing inactive.
`Cc1nn(-c2ccccc2)cc1/C=N/Nc1nc2ccccc2s1` gave Dicer processing inactive.
CCOC(=O)CNC(=O)c1ccc([N+](=O)[O-])o1 was read as Dicer processing inactive.
`O=[N+]([O-])c1cccnc1Sc1cc(Cl)ccc1Cl` gave Dicer processing inactive.
CCOC(=O)CSC(=S)NCc1ccc(C)cc1 was read as Dicer processing inactive.
Cc1ccc(-c2nnc(-c3cccs3)o2)cc1 was read as Dicer processing inactive.
For CCOC(=O)c1cc2nc3sccn3c2s1 the results were Dicer processing inactive.
Clc1nc(NCCN2CCOCC2)nc(NC2CCCCC2)n1 was read as Dicer processing inactive.
`CCc1ccc(CN2CCN(C3CCCCC3)CC2)cc1` gave Dicer processing inactive.
For COC(=O)c1sc2c(c1N(C(C)=O)C(C)=O)CSc1ccc(Cl)cc1-2 the results were Dicer processing inactive.
COc1ccc(C2N(S(=O)(=O)c3ccc(C)cc3)CCN2S(=O)(=O)c2ccc(C)cc2)cc1 was read as Dicer processing 3.7.
For Nc1ccc2nc(SCc3ccc(F)cc3)sc2c1 the results were Dicer processing inactive.
CNC(=O)Cc1coc2ccc3ccccc3c12 was read as Dicer processing inactive.
